Data on 20 compounds can be found in PubChem BioAssay (EPA / NIEHS).

What is called AC50 is the concentration at which the activity in the assay is half-maximal.

The target in test [1] is rat Gamma-Aminobutyric Acid Type A Receptor BDZ, alpha 6 site (GABARa6), Gabra6 (gene 29708) (UniProt P30191). Briefly: NVS_LGIC_rGABARa6: NovaScreen (NVS) Ligand-Gated Ion Channel Assay for rat Gamma-Aminobutyric Acid Type A Receptor BDZ, alpha 6 site (GABARa6) (AID 2283339). The essentials: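 Rat cerebellar membranes; radioligand binding, filtration and scintillation counting, read 1 h after dosing. Single-concentration duplicate screen at 25 uM, then concentration-response up to 50 uM for actives; loss of signal fitted versus DMSO baseline.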
rat Gamma-Aminobutyric Acid Type A Receptor BDZ, alpha 6 site (GABARa6), Gabra6 (gene 29708), sequence (P30191 whole entry, looked up): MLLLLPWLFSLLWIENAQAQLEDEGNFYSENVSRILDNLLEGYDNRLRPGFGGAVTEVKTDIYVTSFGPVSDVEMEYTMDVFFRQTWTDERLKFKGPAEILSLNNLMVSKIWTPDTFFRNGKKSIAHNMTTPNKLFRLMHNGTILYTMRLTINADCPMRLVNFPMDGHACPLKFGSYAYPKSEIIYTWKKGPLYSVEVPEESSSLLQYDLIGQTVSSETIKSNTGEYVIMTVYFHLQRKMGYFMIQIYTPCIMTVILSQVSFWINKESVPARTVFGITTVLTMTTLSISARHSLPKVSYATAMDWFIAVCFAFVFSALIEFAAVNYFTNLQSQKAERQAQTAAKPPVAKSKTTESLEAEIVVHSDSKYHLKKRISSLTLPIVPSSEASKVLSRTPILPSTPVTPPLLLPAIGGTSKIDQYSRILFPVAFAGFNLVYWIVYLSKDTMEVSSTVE

For test [2], the target named is Norway rat Vesicular Monoamine Transporter (VMAT2), neurotransmitter transporter, Slc18a2 (gene 25549) (UniProt Q01827). Briefly: NVS_TR_rVMAT2: NovaScreen (NVS) Transporter Assay for Norway rat Vesicular Monoamine Transporter (VMAT2), neurotransmitter transporter (AID 2283376).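 Note: actives lower the bound radioligand signal below the DMSO level.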 The essentials: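 Rat forebrain tissue preparation used in a cell-free radioligand binding format; displacement read by filter-based scintillation counting 1 hour after dosing. Primary screen in duplicate at 25 uM, actives then run in concentration series; loss of signal versus DMSO baseline.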
Norway rat Vesicular Monoamine Transporter (VMAT2), neurotransmitter transporter, Slc18a2 (gene 25549), sequence (Q01827 whole entry, looked up): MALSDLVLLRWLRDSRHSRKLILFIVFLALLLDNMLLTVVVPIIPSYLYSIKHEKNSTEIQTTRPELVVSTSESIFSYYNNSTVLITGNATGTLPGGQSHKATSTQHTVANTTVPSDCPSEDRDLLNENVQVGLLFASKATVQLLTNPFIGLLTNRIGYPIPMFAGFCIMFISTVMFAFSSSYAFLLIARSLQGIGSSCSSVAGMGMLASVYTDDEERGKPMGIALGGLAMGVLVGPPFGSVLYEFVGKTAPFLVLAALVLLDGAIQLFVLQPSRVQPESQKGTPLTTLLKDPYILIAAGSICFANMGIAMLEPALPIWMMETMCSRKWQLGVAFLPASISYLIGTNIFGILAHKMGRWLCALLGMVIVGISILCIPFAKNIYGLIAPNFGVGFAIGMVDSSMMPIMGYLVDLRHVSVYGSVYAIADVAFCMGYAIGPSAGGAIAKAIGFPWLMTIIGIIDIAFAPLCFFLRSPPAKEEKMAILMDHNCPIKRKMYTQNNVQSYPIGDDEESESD

Test [3] in a line: CCTE_Harrill_HTTr_Apoptosis_PRF_DMEM_12hr: (Pilot) CCTE's 12-hour Apoptosis Assessment for the High-Throughput Transcriptomics (HTTr) Platform, in MCF-7 cells cultured in phenol red-free DMEM + 10% charcoal-stripped fetal bovine serum, Harrill Lab (AID 2283985; active = hit-call score of the fitted dose curve at least 0.9, where 1 is the maximum; inactive = score below 0.9). The procedure, abridged: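 MCF-7 cells in phenol red-free DMEM with 10% charcoal-stripped FBS, eight-point dilution series, 12 h exposure. Caspase-3/7 activation imaged by high content imaging with CellEvent Green reagent; bidirectional fit vs DMSO.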

Test [4] concerns the target rat Neurotensin Receptor (NTS), Ntsr1 (gene 366274) (UniProt P20789). Briefly: NVS_GPCR_rNTS: NovaScreen (NVS) G Protein-Coupled Receptor Assay for rat Neurotensin Receptor (NTS) (AID 2283308). The procedure, abridged:
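Rat forebrain membranes; radioligand binding with competitive displacement, read by filter-based scintillation counting 1 h after dosing. Primary screen in duplicate at 25 uM; actives (e.g., 30% inhibition) rerun in concentration-response up to 50 uM, loss-of-signal versus DMSO.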

In test [5] the target is Voltage-dependent N-type calcium channel subunit alpha-1B (Rattus norvegicus) (UniProt Q02294). Briefly: NVS_IC_rCaChN: NovaScreen (NVS) Ion Channel Assay for rat Calcium Channel, Type N (CaChN) (AID 2283317).
Test [6] is described as follows: ATG_M_32_XSP2: Attagene TRANS-FACTORIAL Multi-Species (XSP2) HepG2 Assay for M19 Transcription Factor (Internal Marker) (AID 2283826). The essentials: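 Transfected HepG2 (multiplexed GAL4-UAS reporters), 24 h chemical exposure, 3 nM 6-alpha-fluorotestosterone + 1.5 nM norgestrel added. RNA → oligo(dT) RT → PCR → 6-FAM primer extension → HpaI cut → CE. Fitted upward vs DMSO.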

The target of test [7] is Estrogen receptor (Homo sapiens) (UniProt P03372). Briefly: NVS_NR_hER: NovaScreen (NVS) Nuclear Receptor Binding Assay for human Estrogen Receptor (ER) (AID 2283348). The procedure, abridged: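 Cell-free radioligand binding with protein extracted from MCF7 cells; scintillation counting 18 hours after dosing. Loss of signal versus DMSO baseline read as displacement; primary single-concentration screen at 25 uM in duplicate, actives retested in concentration series.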
Estrogen receptor (Homo sapiens), sequence (P03372 whole entry, looked up): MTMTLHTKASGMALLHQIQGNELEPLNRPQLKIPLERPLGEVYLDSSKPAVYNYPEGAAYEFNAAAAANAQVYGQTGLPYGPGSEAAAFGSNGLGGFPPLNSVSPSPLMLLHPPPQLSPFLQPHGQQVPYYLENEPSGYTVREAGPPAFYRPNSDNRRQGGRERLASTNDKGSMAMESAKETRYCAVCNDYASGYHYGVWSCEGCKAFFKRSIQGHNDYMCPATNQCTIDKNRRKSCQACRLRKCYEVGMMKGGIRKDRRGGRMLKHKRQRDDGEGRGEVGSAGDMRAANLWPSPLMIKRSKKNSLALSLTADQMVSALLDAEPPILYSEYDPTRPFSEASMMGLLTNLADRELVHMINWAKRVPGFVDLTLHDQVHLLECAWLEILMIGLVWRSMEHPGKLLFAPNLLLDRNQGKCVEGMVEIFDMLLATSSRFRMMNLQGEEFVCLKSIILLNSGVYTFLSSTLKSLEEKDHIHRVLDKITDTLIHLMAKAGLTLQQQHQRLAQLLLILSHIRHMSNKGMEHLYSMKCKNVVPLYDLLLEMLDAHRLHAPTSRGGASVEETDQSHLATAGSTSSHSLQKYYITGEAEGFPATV

Test [8] is described as follows: TOX21_p53_BLA_p2_viability: Viability Assessment in the Tox21 HCT-116 p53 Agonism Beta-lactamase Assay, Phase 2 (AID 2283591).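 Note: compound exposure lasted 16 h at 37 °C; actives lower the ATP signal meaning cytotoxicity.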 The essentials:
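HCT-116 p53-bla cells (4000/well) rested 5 h at 37C, then received compounds in DMSO (217-fold dilution) for 16 h at 37C, 5% CO2. After the CCF4 read, CellTiter-Glo was added; ATP luminescence was read after 30 min at room temperature.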

In test [9] the target is Cellular tumor antigen p53 (Homo sapiens) (UniProt P04637). Briefly: TOX21_p53_BLA_p2_ratio: Tox21 HCT-116 p53 Agonism Beta-lactamase Assay, Ratio, Phase 2 (AID 2283592). The essentials:
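HCT116 p53-bla; 4000 cells/well; 5 h pre-incubation; cpd in DMSO, 217-fold dilution; 16 h 37C/5% CO2; CCF4-AM 2 h RT; Ex 405, Em 460/530 ratio; DMSO = baseline; positive fitting direction.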

Test [10] shares this target. Briefly: TOX21_p53_BLA_p3_ratio: Tox21 HCT-116 p53 Agonism Beta-lactamase Assay, Ratio, Phase 3 (AID 2283596). The essentials: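 HCT116 p53-bla cells (4000/well) given compound in DMSO (217-fold dilution) after 5 h, incubated 16 h at 37C. CCF4-AM substrate 2 h at room temperature; 460/530 nm emission ratio, gain fitted against DMSO.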
Test [11] in a line: TOX21_p53_BLA_p4_viability: Viability Assessment in the Tox21 HCT-116 p53 Agonism Beta-lactamase Assay, Phase 4 (AID 2283597).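 Note: hits lower the luminescence signal meaning cytotoxicity.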 The essentials: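 Cells plated, 5 h pre-incubation; DMSO compounds pinned (217-fold dilution); 16 h, 37C/5% CO2; CCF4-AM 2 h RT; CellTiter-Glo 30 min RT; luminescence read.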
In test [12] the target is Cellular tumor antigen p53 (Homo sapiens) (UniProt P04637). Briefly: TOX21_p53_BLA_p4_ratio: Tox21 HCT-116 p53 Agonism Beta-lactamase Assay, Ratio, Phase 4 (AID 2283601). The procedure, abridged:
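HCT116 cells carrying an inducible beta-lactamase reporter were plated at 4000 cells/well, rested 5 h, then exposed to compounds in DMSO (217-fold dilution) for 16 h at 37C. CCF4-AM substrate was loaded 2 h at room temperature; 460/530 nm emission ratio scored gain-of-signal versus DMSO.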

Test [13] has as its target bovine Estrogen Receptor (ER), ESR1 (gene 407238) (UniProt P49884). Briefly: NVS_NR_bER: NovaScreen (NVS) Nuclear Receptor Binding Assay for bovine Estrogen Receptor (ER) (AID 2283345).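 Note: actives lower the bound radioligand count which means they displace the ER ligand.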 The procedure, abridged: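 Bovine uterine membranes; tritiated or iodinated radioligand; competitive displacement; 18 h; scintillation read; DMSO negative control; 25 uM duplicates, then concentration series for actives.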

Test [14] can be described thus: TOX21_p53_BLA_p3_viability: Viability Assessment in the Tox21 HCT-116 p53 Agonism Beta-lactamase Assay, Phase 3 (AID 2283593).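 Note: cells exposed to compound for 16 h before reading.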 The essentials: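 HCT-116 cells (4000/well) rested 5 h at 37C, then got DMSO compounds by pin tool (217-fold dilution) for 16 h at 37C, 5% CO2. After the bla read, CellTiter-Glo was added and luminescence read at 30 min, room temperature.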

The target of test [15] is Cellular tumor antigen p53 (Homo sapiens) (UniProt P04637). Briefly: TOX21_p53_BLA_p5_ratio: Tox21 HCT-116 p53 Agonism Beta-lactamase Assay, Ratio, Phase 5 (AID 2283599). The essentials:
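HCT-116 cells carrying a p53-inducible beta-lactamase reporter were seeded at 4000 cells/well and dosed after 5 h with compound in DMSO (217-fold dilution). After 16 h at 37C, CCF4-AM substrate was added for 2 h, and the 460/530 nm emission ratio was scored as gain-of-signal versus DMSO.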

The nature of test [16]: TOX21_p53_BLA_p5_viability: Viability Assessment in the Tox21 HCT-116 p53 Agonism Beta-lactamase Assay, Phase 5 (AID 2283600). The essentials:
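4000 cells/well; 5 h pre-incubation; DMSO compounds pin-transferred, 217-fold dilution; 16 h, 37C/5% CO2; CCF4-AM 2 h RT; CellTiter-Glo 30 min RT; luminescence.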

For test [17], the target named is rat Oxytocin Receptor (OXT), Oxtr (gene 25342) (UniProt P70536). Briefly: NVS_GPCR_rOXT: NovaScreen (NVS) G Protein-Coupled Receptor Assay for rat Oxytocin Receptor (OXT) (AID 2283330). The procedure, abridged: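 Radioligand displacement on rat uterine membranes, 1 h incubation, filter-based scintillation counting. Chemicals were screened in duplicate at 25 uM, and those passing threshold were retested in concentration-response up to 50 uM. Loss of binding was fitted versus DMSO.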
rat Oxytocin Receptor (OXT), Oxtr (gene 25342), sequence (P70536 whole entry, looked up): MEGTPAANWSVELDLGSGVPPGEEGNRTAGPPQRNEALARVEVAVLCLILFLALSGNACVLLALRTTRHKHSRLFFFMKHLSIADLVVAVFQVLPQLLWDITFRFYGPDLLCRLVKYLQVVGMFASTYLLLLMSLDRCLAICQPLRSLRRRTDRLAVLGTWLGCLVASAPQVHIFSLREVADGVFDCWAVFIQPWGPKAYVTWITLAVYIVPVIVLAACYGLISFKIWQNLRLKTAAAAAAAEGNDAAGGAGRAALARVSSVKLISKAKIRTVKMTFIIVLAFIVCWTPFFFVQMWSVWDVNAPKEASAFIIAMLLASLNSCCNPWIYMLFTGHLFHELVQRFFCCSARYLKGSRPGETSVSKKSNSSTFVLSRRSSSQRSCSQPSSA

Test [18] concerns the target Bile acid receptor (Homo sapiens) (UniProt Q96RI1). Briefly: NVS_NR_hFXR_Agonist: NovaScreen (NVS) Nuclear Receptor Binding Assay for human Farnesoid X Receptor Agonism (FXR) (AID 2283347). The procedure, abridged: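 Cell-free TR-FRET binding assay with extracted human FXR protein, agonist format, read 1 h after dosing. Primary screen at 25 uM single concentration in duplicate, actives retested in concentration series; gain of signal versus DMSO.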

Records with an inconclusive call do not appear. Active and inactive are the calls of the source. Rule for the calls, unless noted: active = hit-call score of the fitted dose curve at least 0.9, where 1 is the maximum; inconclusive = response in the unintended direction; inactive = score below 0.9.

Cellular tumor antigen p53 (Homo sapiens), sequence (P04637 whole entry, looked up): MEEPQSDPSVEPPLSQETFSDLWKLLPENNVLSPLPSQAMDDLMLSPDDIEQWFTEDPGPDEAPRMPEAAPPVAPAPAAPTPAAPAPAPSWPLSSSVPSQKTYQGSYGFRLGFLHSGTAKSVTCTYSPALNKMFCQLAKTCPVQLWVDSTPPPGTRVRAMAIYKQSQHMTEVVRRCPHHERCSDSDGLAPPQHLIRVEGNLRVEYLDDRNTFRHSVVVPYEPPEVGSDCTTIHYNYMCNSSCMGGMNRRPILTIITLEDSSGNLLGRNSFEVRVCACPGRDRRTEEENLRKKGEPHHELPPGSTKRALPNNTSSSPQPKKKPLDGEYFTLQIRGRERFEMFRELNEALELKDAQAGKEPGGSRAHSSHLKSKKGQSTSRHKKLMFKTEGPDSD
bovine Estrogen Receptor (ER), ESR1 (gene 407238), sequence (P49884 whole entry, looked up): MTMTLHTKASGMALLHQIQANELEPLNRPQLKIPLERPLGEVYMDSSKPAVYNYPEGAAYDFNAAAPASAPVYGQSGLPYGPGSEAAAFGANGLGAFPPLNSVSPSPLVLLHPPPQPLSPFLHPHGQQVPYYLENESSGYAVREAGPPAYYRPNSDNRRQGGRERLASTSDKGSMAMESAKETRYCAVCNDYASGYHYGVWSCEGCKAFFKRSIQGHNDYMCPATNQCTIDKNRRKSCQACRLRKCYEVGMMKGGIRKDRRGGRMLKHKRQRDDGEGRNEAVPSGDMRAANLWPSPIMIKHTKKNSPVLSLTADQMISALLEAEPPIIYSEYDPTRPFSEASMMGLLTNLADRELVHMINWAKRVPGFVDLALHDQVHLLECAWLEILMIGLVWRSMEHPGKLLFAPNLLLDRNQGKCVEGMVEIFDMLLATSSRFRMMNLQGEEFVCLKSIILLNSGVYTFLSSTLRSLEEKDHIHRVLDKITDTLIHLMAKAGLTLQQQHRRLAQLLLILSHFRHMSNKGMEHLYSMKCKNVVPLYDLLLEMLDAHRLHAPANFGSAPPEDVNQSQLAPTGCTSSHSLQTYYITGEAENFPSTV
rat Neurotensin Receptor (NTS), Ntsr1 (gene 366274), sequence (P20789 whole entry, looked up): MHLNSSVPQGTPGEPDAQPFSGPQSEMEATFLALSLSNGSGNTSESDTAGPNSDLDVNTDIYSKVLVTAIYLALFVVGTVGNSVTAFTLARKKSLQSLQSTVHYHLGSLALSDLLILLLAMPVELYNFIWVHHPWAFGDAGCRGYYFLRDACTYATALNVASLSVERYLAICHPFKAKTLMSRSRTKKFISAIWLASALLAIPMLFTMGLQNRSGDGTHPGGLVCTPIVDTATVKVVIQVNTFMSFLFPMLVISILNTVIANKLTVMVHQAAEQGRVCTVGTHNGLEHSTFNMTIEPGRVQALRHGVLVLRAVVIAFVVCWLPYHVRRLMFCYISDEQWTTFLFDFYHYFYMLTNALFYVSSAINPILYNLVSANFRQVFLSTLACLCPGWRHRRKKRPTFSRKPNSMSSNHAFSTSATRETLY
Bile acid receptor (Homo sapiens), sequence (Q96RI1 whole entry, looked up): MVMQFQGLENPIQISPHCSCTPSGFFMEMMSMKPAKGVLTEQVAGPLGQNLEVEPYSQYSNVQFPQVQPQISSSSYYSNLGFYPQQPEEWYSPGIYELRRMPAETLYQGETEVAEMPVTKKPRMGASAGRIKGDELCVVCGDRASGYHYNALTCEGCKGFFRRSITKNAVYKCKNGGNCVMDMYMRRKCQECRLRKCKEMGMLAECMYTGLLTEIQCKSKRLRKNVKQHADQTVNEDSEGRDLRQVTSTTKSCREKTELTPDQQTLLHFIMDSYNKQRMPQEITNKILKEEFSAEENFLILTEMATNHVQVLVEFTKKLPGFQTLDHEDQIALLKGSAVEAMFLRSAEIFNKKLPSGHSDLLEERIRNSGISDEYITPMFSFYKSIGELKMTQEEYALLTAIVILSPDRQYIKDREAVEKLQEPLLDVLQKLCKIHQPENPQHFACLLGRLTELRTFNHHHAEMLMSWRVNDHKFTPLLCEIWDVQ

As to `CCn1nc(C)c2c1C(=O)NCC(c1ccc(O)cc1)=N2`, the outcome in [1] was inactive. Take `Nc1ccc(Nc2ccccc2)cc1`: the AC50 in test [2] is 8.65 µM (active). In the case of `Nc1ccc(S(=O)(=O)Nc2nccs2)cc1`, the result in test [2] was inactive. On to `CC(C)C(=O)Nc1ccc([N+](=O)[O-])c(C(F)(F)F)c1`, for which the outcome in [3] was inactive. With `COC(=O)c1ccccc1C(=O)O`, the compound was called inactive in test [4].

On to `COC(=O)c1ccc(I)cc1S(=O)(=O)NC(=O)Nc1nc(C)nc(OC)n1`, for which, in test [4], the result was inactive. Take `CCCC(=O)OCCC(C)C`: the result in test [5] was inactive. Take `OCC(CO)(CO)CO`: the result in test [5] was inactive.

As to `CC=Cc1ccc(OCC)c(O)c1`, in test [1], the call was inactive.

Take `CCC(C)(C)C1CCC(O)CC1` (stereo unspecified): the call in test [6] was inactive. As to `CCN(CC)c1c([N+](=O)[O-])cc(C(F)(F)F)c(N)c1[N+](=O)[O-]`, the outcome in [7], in [8], in test [9], in test [10], in test [11] and in [12] was inactive. On to `CCOP(=O)(Sc1ccccc1)Sc1ccccc1`, for which the result in [13] and in [7] was inactive.

With `IC(I)=C(I)I`, the outcome in [13], in test [7], in test [8], in test [14], in test [10] and in [16] was inactive. Also, the AC50 in test [9] was 13.2 µM (active); in test [11] it was 12.8 µM (active); in test [15], 13.7 µM (active); in [12], 13.9 µM (active). Take `O=C1OC(=O)C2C3C=CC(C3)C12` (stereo unspecified): in [17], the compound was classed as inactive.

For `C=CC(=O)OCCCCO`, the compound was called inactive in [13] and in test [7]. In the case of `NC(N)=O`, the outcome in test [17] was inactive. On to `CCCCOC(=O)C(C)Oc1ccc(Oc2ccc(C(F)(F)F)cn2)cc1` (stereo unspecified), for which, in test [18], the compound was called inactive. For `CCCN(CCC)c1c([N+](=O)[O-])cc(S(C)(=O)=O)cc1[N+](=O)[O-]`, the outcome in [7] was inactive. As for `O=C1c2ccccc2C(=O)c2c(Cl)cccc21`, the result in [2] was inactive. Regarding `COc1ccc(N)cc1N`, in test [13], the outcome was inactive.
